Screening results from PubChem BioAssay.
Sampled rows, rich in hits. Any-hit rate of the full collection: about 12%.
JMJD2A Tudor inh: blocks the human JMJD2A Tudor domain; O75164; AlphaScreen JMJD2A-Tudor / H3K4me3 peptide binding; Potency, µM (top dose mostly 114 µM), usual class: inhibitors; 390,000 compounds, 4.4% hits; AID 504339; further: nearly all actives have a fitted effect of over 50% in size
G9a block: blocks human histone lysine methyltransferase G9a; AID 504332; 350,000 compounds, 8.8% hits; Q96KQ7; G9a H3K9 monomethylation, AlphaScreen, 2 h; Potency, µM (highest dose often 102 µM), most hits filed as inhibitors; further: nearly all actives have a fitted effect of over 75% in size
Target sequence (Q96KQ7 913-1193 limits assumed): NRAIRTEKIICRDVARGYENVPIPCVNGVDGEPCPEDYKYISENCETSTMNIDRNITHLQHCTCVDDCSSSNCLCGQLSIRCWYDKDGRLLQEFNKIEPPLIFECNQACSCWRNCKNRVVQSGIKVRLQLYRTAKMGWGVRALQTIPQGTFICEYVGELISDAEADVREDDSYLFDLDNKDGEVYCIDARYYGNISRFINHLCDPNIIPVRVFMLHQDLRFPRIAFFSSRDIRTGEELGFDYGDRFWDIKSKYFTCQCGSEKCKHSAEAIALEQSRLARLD
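Quantitative HTS format: methyltransferase activity on a biotin-tagged H3K9 peptide is measured by AlphaScreen, using a rabbit anti-monomethyl-H3K9 antibody with streptavidin donor and anti-IgG acceptor beads. Final levels are 20 nM enzyme, 500 nM peptide, 20 uM SAM; 2 h RT.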
Sfp inh: inhibitors of Bacillus subtilis Sfp phosphopantetheinyl transferase | Q9F4F7 | Biochemical Sfp PPTase activity, qHTS | Potency, µM, hits mostly inhibitors | 310,000 compounds, 3.5% hits | AID 1490;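 further: the enzyme is Sfp with the accession as filed and its product quenches rhodamine fluorescence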
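With Hepes-Na pH 7.6 buffer containing 10 mM MgCl2, Sfp (15 nM) modified BHQ-2-YbbR (12.5 uM) using rhodamine-CoA (5 uM). Two reads 30 minutes apart at 525/598 nm yielded each well's rate.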
TDP1 inh: TDP1 (human) enzyme inhibition. recombinant TDP1, AlphaScreen DNA substrate cleavage. AID 485290. Potency, µM (titrated, usually from 130 µM), usual class: inhibitors. 350,000 compounds, 0.28% hits; further: nearly all actives have a fitted effect of over 40% in size
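Signal: AlphaScreen proximity between streptavidin donor and anti-FITC acceptor beads on intact substrate. Reaction: Tdp1 1 nM, substrate 15 nM final, 5 min RT after 15 min compound preincubation.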
BAZ2B inh: BAZ2B (human) inhibition | Q9UIF8 | AlphaScreen BAZ2B-H3K14Ac peptide displacement | Potency, µM (highest dose often 114 µM), hits mostly inhibitors | 360,000 compounds, 4.4% hits | AID 504333; further: nearly all actives have a fitted effect of over 60% in size
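AlphaScreen displacement of biotin-H3(5-23)K14Ac peptide (50 nM final) from BAZ2B (50 nM final) in PBS pH 7.4, 0.01% Tween-20; complex preformed 30 min RT, then compounds (top 110 uM) 30 min RT, beads 20 min dark.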
HP1b chromo inh: inhibitors of HP1-beta chromodomain binding to methylated histone tails; P83916; Potency, µM (titrated, usually from 114 µM), usual class: inhibitors; AlphaScreen HP1-beta / biotin-H3K9me3 peptide binding; 390,000 compounds, 0.56% hits; further: nearly all actives have a fitted effect of over 70% in size
Target sequence (P83916 whole entry, looked up): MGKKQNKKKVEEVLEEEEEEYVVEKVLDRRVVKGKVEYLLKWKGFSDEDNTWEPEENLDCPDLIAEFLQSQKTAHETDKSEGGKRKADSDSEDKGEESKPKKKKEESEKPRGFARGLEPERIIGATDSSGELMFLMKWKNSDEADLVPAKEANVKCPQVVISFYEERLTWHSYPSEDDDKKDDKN
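HP1-beta protein (50 nM final) preincubated 30 min at room temperature with biotinylated H3(1-18)K9me3 peptide (50 nM) in PBS pH 7.4, 0.01% Tween-20, then compound added for 30 min. AlphaScreen streptavidin donor/nickel chelate acceptor beads (10 ug/mL final), 30 min dark, luminescence read.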
Hits are given with their value; [ ] = remark or other dose. The call rests on the fitted dose curve; in most records, active means well fitted curve in the direction sought with a large enough effect; inconclusive means small, poorly fitted or top-dose-only effect, or another doubt; inactive means no such curve, though single readings can be large; an effect the other way counts as inactive or inconclusive.

Results for Cc1cc(C)cc(NC(=O)CSc2nc3sc4c(c3c(=O)[nH]2)CCCC4)c1 ?
JMJD2A Tudor inh: inactive; G9a block: inactive; TDP1 inh: inactive; BAZ2B inh: inactive; HP1b chromo inh: inactive

Results for Clc1ccc(CSc2nnc(NC3=NCCCCC3)s2)cc1 ?
JMJD2A Tudor inh: inactive; G9a block: inactive; Sfp inh: inactive; TDP1 inh: inactive; BAZ2B inh: inactive; HP1b chromo inh: inactive

Results for CC(=O)Nc1nc2ccccc2n1CCN(C)C ?
JMJD2A Tudor inh: 40µM; G9a block: 40µM; Sfp inh: inactive; TDP1 inh: inactive; BAZ2B inh: inactive; HP1b chromo inh: inactive

What do the screens show for `CSc1nc(-c2ccc(Cl)cc2)c(C#N)c(=O)n1C`?
JMJD2A Tudor inh: inactive; G9a block: inactive; Sfp inh: inactive; TDP1 inh: inactive; BAZ2B inh: inactive; HP1b chromo inh: inactive

Results for c1ccc2c(c1)Nc1nccnc1S2 ?
JMJD2A Tudor inh: 44.7µM; G9a block: inconclusive; Sfp inh: inactive; TDP1 inh: inactive; BAZ2B inh: inactive; HP1b chromo inh: inactive

What do the screens show for `O=C(O)CCn1c(-c2ccccc2)cc2c1CCCC2=O`?
JMJD2A Tudor inh: inactive; G9a block: 50µM; Sfp inh: inactive; TDP1 inh: inactive; BAZ2B inh: inactive; HP1b chromo inh: inactive

Results for COCc1nnc(NC(=O)COc2ccc3c(c2)OCO3)s1 ?
JMJD2A Tudor inh: inactive; G9a block: 22µM; Sfp inh: 56µM; TDP1 inh: inactive; BAZ2B inh: inactive; HP1b chromo inh: inconclusive

Results for COc1ccc(C(=O)NC(=S)NNC(=O)c2cccc(C)c2)cc1 ?
JMJD2A Tudor inh: inactive; HP1b chromo inh: inactive

How did N#Cc1c(/N=C/c2ccc(Br)s2)sc2c1CCC2 do in these assays?
JMJD2A Tudor inh: inactive; G9a block: inconclusive; Sfp inh: inactive; TDP1 inh: inactive; BAZ2B inh: inactive; HP1b chromo inh: inactive

What do the screens show for `COc1ccc2c(C(=O)NCc3ccc4c(c3)OCO4)c(-c3ccc(S(C)(=O)=O)cc3)sc2c1`?
JMJD2A Tudor inh: inactive; TDP1 inh: inactive; HP1b chromo inh: inactive

Results for O=C(N/N=C/c1ccccn1)C(O)c1ccccc1 (stereo not given) ?
JMJD2A Tudor inh: inactive; G9a block: 0.71µM; Sfp inh: inconclusive; BAZ2B inh: inconclusive; HP1b chromo inh: inactive

Results for COc1ccc(N2CCN(C(=O)Cc3coc4ccc(C)cc34)CC2)cc1 ?
JMJD2A Tudor inh: inconclusive; G9a block: 16µM; TDP1 inh: inactive; BAZ2B inh: 40µM; HP1b chromo inh: inconclusive

Results for CCC(=O)NC(c1ccc(N(C)C)cc1)c1c(O)ccc2ccccc12 (stereo not given) ?
JMJD2A Tudor inh: 50µM; G9a block: 10µM; Sfp inh: inactive; TDP1 inh: inactive; BAZ2B inh: 28µM; HP1b chromo inh: inconclusive

How did O=C(COC(=O)c1cnccn1)Nc1c(Cl)cc(Cl)cc1Cl do in these assays?
JMJD2A Tudor inh: inactive; G9a block: inactive; TDP1 inh: inactive; BAZ2B inh: inactive; HP1b chromo inh: inactive

What do the screens show for `O=C(COC(=O)CCc1nc2ccccc2s1)NCc1ccco1`?
JMJD2A Tudor inh: inactive; G9a block: inactive; Sfp inh: inactive; TDP1 inh: inactive; BAZ2B inh: inactive; HP1b chromo inh: inactive

What do the screens show for `COCCCNC(=O)C1CCN(Cc2nc(-c3ccc(OC)c(OC)c3)oc2C)CC1`?
JMJD2A Tudor inh: inactive; G9a block: inactive; TDP1 inh: inactive; BAZ2B inh: inactive; HP1b chromo inh: inactive

Results for CCN(CC)c1ccc(-c2n[nH]c(=S)n2-c2ccccc2C)cc1 ?
JMJD2A Tudor inh: inactive; G9a block: inconclusive; Sfp inh: inconclusive; TDP1 inh: inactive; BAZ2B inh: inconclusive; HP1b chromo inh: inactive

Results for CCOC(=O)c1ccc(N2C(=O)C3C(C2=O)C(C(=O)c2ccc(Cl)cc2)N2CCCC32)cc1 (stereo not given) ?
JMJD2A Tudor inh: inactive; G9a block: inconclusive; Sfp inh: inconclusive; TDP1 inh: inactive; BAZ2B inh: 50µM; HP1b chromo inh: inactive

Results for Cc1ccc(-n2c(=S)[nH]c3c(oc4ccccc43)c2=O)cc1C ?
JMJD2A Tudor inh: inactive; G9a block: 79.4µM; Sfp inh: inactive; TDP1 inh: inactive; BAZ2B inh: inactive; HP1b chromo inh: inactive

What do the screens show for `CCn1c(SCC(=O)Nc2ccccc2C(=O)OC)nc2c1c(=O)n(C)c(=O)n2C`?
G9a block: 28µM; Sfp inh: inactive; TDP1 inh: inactive; BAZ2B inh: inactive

Results for O=C(Nc1nnc(SCC(=O)N2CCCCC2)s1)C1CCCCC1 ?
JMJD2A Tudor inh: inactive; G9a block: 4µM; Sfp inh: inactive; TDP1 inh: inactive; BAZ2B inh: inactive; HP1b chromo inh: inactive

How did CCCC(=O)N1c2ccccc2C(=C2SC(C(=O)OC)=C(C(=O)OC)S2)C(=S)C1(C)C do in these assays?
JMJD2A Tudor inh: inactive[11.4 µM]; G9a block: 1.8µM; Sfp inh: inactive; TDP1 inh: inactive; BAZ2B inh: 5.6µM; HP1b chromo inh: 14µM

How did CC(=O)Nc1sc2c(c1CN1CCCC1)CCCC2 do in these assays?
JMJD2A Tudor inh: inactive; G9a block: inconclusive; Sfp inh: inactive; TDP1 inh: inactive; BAZ2B inh: inactive; HP1b chromo inh: inactive

Results for Clc1ccc(Nc2nc(-c3ccncc3)cs2)cc1 ?
JMJD2A Tudor inh: inactive; HP1b chromo inh: inactive

How did C#CCOCCOCCOCCNc1nc(N2CCN(C(=O)CCCCCCCCCCNC(=O)Cn3cc(C[C@@H](C)O)nn3)CC2)nc(N2CCN(C(=O)CCCCCCCCCCNC(=O)[C@H](CCCN=C(N)N)n3cc(C[C@@H](C)CC)nn3)CC2)n1 do in these assays?
JMJD2A Tudor inh: 45µM; G9a block: inactive[2.33 µM]; TDP1 inh: inactive; BAZ2B inh: inconclusive; HP1b chromo inh: inconclusive

Results for CCCC1CC(C)(/C(C)=N\NC(N)=S)OC1=O (stereo not given) ?
JMJD2A Tudor inh: inactive; G9a block: inactive[0.501 µM]; Sfp inh: inactive; TDP1 inh: inactive; BAZ2B inh: inactive; HP1b chromo inh: inactive

How did Cc1ccc(NS(=O)(=O)c2ccc3c(c2)CCC(=O)N3)cc1Cl do in these assays?
JMJD2A Tudor inh: inconclusive; TDP1 inh: inactive

Results for O=C(Nc1cccc(-c2cn3c(n2)SCC3)c1)c1ccc(Br)o1 ?
JMJD2A Tudor inh: inactive; G9a block: 7.94µM; Sfp inh: inactive; TDP1 inh: inactive; BAZ2B inh: 56.2µM; HP1b chromo inh: inactive

What do the screens show for `CC1(C)Oc2ccc3ccc(=O)oc3c2/C(=C/Nc2cccc(O)c2)C1=O`?
JMJD2A Tudor inh: 39.8µM; G9a block: 44.7µM; Sfp inh: inactive; TDP1 inh: inactive; BAZ2B inh: inconclusive; HP1b chromo inh: inconclusive

How did Clc1ccc(C2=C3CCCCn4c(-c5ccccc5)c[n+](c43)C2)cc1 do in these assays?
JMJD2A Tudor inh: inconclusive; G9a block: 14µM; Sfp inh: 79µM; TDP1 inh: inactive; BAZ2B inh: 50µM; HP1b chromo inh: inactive
